GLP-1R inv ag = GLP-1 receptor (human) inverse agonism | HEK293 GLP-1R CRE-luciferase, luminescence, 24 h; GLP-1R form is constitutively active | 410,000 compounds, 1.6% hits | Potency, µM (doses to about 38.3 µM), inactives show at the top dose activity change, negative = inhibition, most hits filed as inhibitors | AID 624417 | P43220; note: % is set by controls: 0 for no effect and ±100 for the full control effect; nearly all actives have a fitted effect of over 55% in size
Target sequence (P43220 whole entry, looked up): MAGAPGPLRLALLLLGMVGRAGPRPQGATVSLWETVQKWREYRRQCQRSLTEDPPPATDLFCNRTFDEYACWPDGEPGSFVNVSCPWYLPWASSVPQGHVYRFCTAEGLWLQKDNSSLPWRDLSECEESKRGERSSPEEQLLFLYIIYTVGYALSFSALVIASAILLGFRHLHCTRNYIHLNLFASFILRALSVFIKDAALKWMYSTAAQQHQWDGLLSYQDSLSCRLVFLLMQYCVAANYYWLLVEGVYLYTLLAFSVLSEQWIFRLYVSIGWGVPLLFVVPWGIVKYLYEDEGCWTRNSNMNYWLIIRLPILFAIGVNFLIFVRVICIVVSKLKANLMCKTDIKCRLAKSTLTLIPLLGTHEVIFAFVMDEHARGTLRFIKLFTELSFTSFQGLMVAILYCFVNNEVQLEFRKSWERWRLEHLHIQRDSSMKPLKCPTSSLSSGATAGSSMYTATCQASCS
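qHTS in 1536-well format: reporter HEK293 cells expressing constitutive GLP-1R activity in DMEM + 10% Nu serum, 24 hr with compounds at 37 deg C, luminescence read after 12 min with detection reagent.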
PTHR1 agonist = PTHR1 (human) receptor agonism; Q03431; HEK293 GP2 PTHR1 cells, GloSensor cAMP luminescence, 1 h; Potency, µM (top dose mostly 115 µM), inactives show top-dose activation, actives largely listed as activators; 410,000 compounds, 0.075% hits; AID 743266; note: nearly all actives have a fitted effect of over 55% in size
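HEK-293-derived GP2 cells expressing PTHR1 and a GloSensor cAMP reporter, 3,000/well, plated overnight, given luciferin plus IBMX (each 0.5 mM as added) for 1 h at 37 °C, then compound for 1 h at 37 °C. Luminescence was read after 15 min at room temperature.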
HEK293 tox = cytotoxic in the GLP-1 receptor inverse agonist counter-screen; AID 624418; HEK293 cAMP-luciferase reporter cells, luminescence, 24 h; 410,000 compounds, 0.13% hits; Potency, µM (top dose mostly 38.3 µM), for inactives: at the top dose activity change, negative = inhibition, hits mostly inhibitors;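 note: loss of luciferase light is scored as toxicity; % is set by controls: 0 for no effect and ±100 for the full control effect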
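MLSMR compounds, 24 hr on cells at 37 deg C/5% CO2; luminescence after luciferase reagent (12 min RT). Inhibition counted as the undesired cytotoxic outcome.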
GLP-1R agonist = agonists of human GLP-1 receptor; Potency, µM (titrated, usually from 45.6 µM), without a hit: top-dose activation, hits mostly activators; P43220; HEK293 GLP-1R CRE-luciferase, luminescence, 4-6 h; cells express a hypersensitive GLP-1R form; 380,000 compounds, 0.007% hits; note: % of control where 0% means no effect
Numbers without * were called inactive; [ ] = remark or other dose. Compounds with a hit are over-represented: about 1.7% of the library has one in this group of screens. Calls come from the whole dose curve; as a rule, active = well fitted curve in the direction sought with a large enough effect; inconclusive = small, poorly fitted or top-dose-only effect, or another doubt; inactive = no such curve, though single readings can be large; an effect the other way counts as inactive or inconclusive. Potency is the fitted concentration of half-maximal effect.

C=CCC1(O)CCC2C3CCC4=CC(=O)CCC4=C3C=CC21C (configuration not stated) was read as GLP-1R agonist 15.8%.
`CCOC(=O)c1ccc(NC(=O)CSc2cc(=O)n(CC)c3ccccc23)cc1` gave GLP-1R inv ag 8.8%, PTHR1 agonist -9.1% and HEK293 tox -3.2%.
`CCc1ccccc1NC(=O)C(CC)Oc1ccccc1-c1nnc(-c2ccccc2)o1` (configuration not stated) gave GLP-1R inv ag inconclusive, PTHR1 agonist -7.4% and HEK293 tox -15.4%.
Cc1cccc(N(C)S(=O)(=O)c2cc(-c3cnc(C4CC4)o3)ccc2C)c1 was read as GLP-1R inv ag 4.1%, PTHR1 agonist -56.1% and HEK293 tox -1.4%.
`CCCCCCC[n+]1ccc(-c2cc[n+](CCCCCCC)cc2)cc1` gave GLP-1R inv ag -26.5%, PTHR1 agonist -21.7%, HEK293 tox -10.2% and GLP-1R agonist 0.6%.
For CN(C)C(=O)Oc1c(Cl)cc(Cl)c2ccccc12 the results were GLP-1R inv ag 11.2µM*, PTHR1 agonist -8.7%, HEK293 tox 6.8% and GLP-1R agonist -1.8%.
Screening COC(=O)C1=C(c2ccc(OC(F)(F)F)cc2)C[C@@H]2CC[C@H]1N2C(=O)NC1Cc2ccccc2C1 returned GLP-1R inv ag 7.1%, PTHR1 agonist -12.5%, HEK293 tox -3.9% and GLP-1R agonist 0.0%.
S=C=Nc1cccc(C2(N3CCCCC3)CCCCC2)c1 was read as GLP-1R inv ag 8.91µM*, PTHR1 agonist inactive, HEK293 tox inconclusive and GLP-1R agonist 20.1%.
O=C(NCc1ccc(Cl)cc1)C1CCN(C(=O)c2cnn(-c3ccccc3)c2-n2cccc2)CC1 was read as GLP-1R inv ag inconclusive, PTHR1 agonist -7.7% and HEK293 tox -6.2%.
Screening NS(=O)(=O)c1ccc(NC2=CC(=O)C(=O)c3ccccc32)cc1 returned GLP-1R inv ag -14.8%, PTHR1 agonist -15.1%, HEK293 tox inconclusive and GLP-1R agonist 3.2%.
COc1ccc(-n2c(/C=C/c3ccc(O)cc3)nc3ccccc3c2=O)cc1 was read as GLP-1R inv ag 10µM*, PTHR1 agonist -47.8%, HEK293 tox -29.4% and GLP-1R agonist 9.2%.
`CCC(=O)OC1[C@@H](N2CCCCC2)C[C@H]2[C@@H]3CC[C@H]4C[C@H](OC(C)=O)[C@@H](N5CCCCC5)C[C@]4(C)[C@H]3CC[C@]12C` (some centres not stated) gave GLP-1R agonist -0.2%.
`CCOc1cc2c(cc1OCC)-n1cccc1C(c1ccc(OC)c(O)c1)NC2` (configuration not stated) gave GLP-1R inv ag inconclusive, PTHR1 agonist -6.0%, HEK293 tox -11.7% and GLP-1R agonist 17.1%.
COc1ccccc1N1CCN(Cc2ccc(Br)cc2)CC1 was read as GLP-1R inv ag 10µM*, PTHR1 agonist -36.9%, HEK293 tox 1.7% and GLP-1R agonist 7.2%.
`Cc1[nH]c2ccc(OC(F)(F)F)cc2c1CCNCc1ccc(Cl)cc1` gave GLP-1R inv ag 3.98µM*, PTHR1 agonist -22.1%, HEK293 tox inconclusive and GLP-1R agonist 5.4%.
O=C(CCl)Nc1cc(SCC(O)CO)cc([N+](=O)[O-])c1 (configuration not stated) was read as GLP-1R inv ag inconclusive, PTHR1 agonist -45.7%, HEK293 tox 3.98µM* and GLP-1R agonist 8.2%.
`COc1cccc(CNC(=O)c2cc3c(-c4ccccc4F)nn(C)c3s2)c1` gave GLP-1R inv ag inconclusive, PTHR1 agonist inactive and HEK293 tox -2.7%.
O=C(NCCc1ccccc1)c1ccc2nccnc2c1 was read as GLP-1R inv ag 5.01µM*, PTHR1 agonist -25.3%, HEK293 tox -19.1% and GLP-1R agonist 4.2%.
COc1cccc(C(=O)C2CCCN(Cc3cccc(C)n3)C2)c1 (configuration not stated) was read as GLP-1R inv ag inconclusive, PTHR1 agonist -21.7%, HEK293 tox inconclusive and GLP-1R agonist 4.0%.
COc1cc(NC(=O)c2csc(N)n2)cc(C(=O)Nc2cccc(C(F)(F)F)c2)c1 was read as GLP-1R inv ag 3.98µM*, PTHR1 agonist -85.4%, HEK293 tox inconclusive and GLP-1R agonist 0.0%.
Screening Cc1[nH]c2ccc(OC(F)(F)F)cc2c1CCNCc1cccc([N+](=O)[O-])c1 returned GLP-1R inv ag inconclusive, PTHR1 agonist -12.4%, HEK293 tox inconclusive and GLP-1R agonist 10.3%.
CCCCCc1cc(O)c2c(c1)OC(C)(C)c1ccc(C)cc1-2 was read as GLP-1R agonist -1.7%.
O=C1C=CC(=O)C2C1C1(Cl)C(Cl)=C(Cl)C2(Cl)C1(Cl)Cl (configuration not stated) was read as GLP-1R inv ag 3.16µM*, PTHR1 agonist -17.9%, HEK293 tox inconclusive and GLP-1R agonist -3.3%.
CC(C)(C)OC(=O)[C@H](Cc1ccccc1)NC(=O)c1nc[nH]c1C(=O)NC1CCN(C(=O)OC(C)(C)C)CC1 was read as GLP-1R inv ag 10µM*, PTHR1 agonist -48.9%, HEK293 tox inconclusive and GLP-1R agonist -3.8%.
Screening CNC(=O)/C(C#N)=C/c1c(N2CCCCCC2)nc2ccccn2c1=O returned GLP-1R inv ag 65.6%, PTHR1 agonist inactive, HEK293 tox 120.9% and GLP-1R agonist 7.4%.
Nc1cc(Cl)c2nonc2c1[N+](=O)[O-] was read as GLP-1R inv ag inconclusive, PTHR1 agonist -20.1%, HEK293 tox 8.91µM* and GLP-1R agonist -31.2%.
For CCCCCCCSc1cc(OC)c(CCNC)cc1OC the results were GLP-1R inv ag inconclusive, PTHR1 agonist -11.1%, HEK293 tox inconclusive and GLP-1R agonist -17.1%.
COc1ccc2[nH]c(C)c(CCNCc3cccnc3)c2c1 was read as GLP-1R inv ag -0.7%, PTHR1 agonist inactive, HEK293 tox 6.8% and GLP-1R agonist -4.8%.
COc1ccccc1/C=C/C1(C(=O)NC2CCCC2)CC(=O)N1c1ccc(F)cc1 (configuration not stated) was read as GLP-1R inv ag 3.55µM*, PTHR1 agonist -5.6%[57.5 µM], HEK293 tox inconclusive and GLP-1R agonist -0.8%.
For Cc1ccc(NC(=O)COc2ccc(-c3nn(C)c(=O)c4ccccc34)cc2)c(C)c1 the results were GLP-1R inv ag 11.4%, PTHR1 agonist -28.7% and HEK293 tox -11.6%.
For CCOC(=O)c1c(C)n(-c2ccc(OC)cc2)c2ccc(O)c(CN(C)C)c12 the results were GLP-1R inv ag 5.62µM*, PTHR1 agonist inactive, HEK293 tox inconclusive and GLP-1R agonist 11.5%.
For O=P(Nc1cccc(F)c1)(Oc1ccccc1F)Oc1ccccc1F the results were GLP-1R inv ag 11.2µM*, PTHR1 agonist inactive, HEK293 tox -18.5% and GLP-1R agonist 10.7%.
Screening CCCCCCCCCCCCCCCC[n+]1ccc(/C=N/O)cc1 returned GLP-1R inv ag 8.91µM*, PTHR1 agonist -16.0%, HEK293 tox inconclusive and GLP-1R agonist -18.6%.

Screening data from PubChem.
